Records with an inconclusive call do not appear. Where a call stands in place of a potency, no number is given. The source made the active and inactive calls. Unless noted, the call rests on the fitted dose curve; in most records, active means well fitted curve in the direction sought with a large enough effect; inconclusive means small, poorly fitted or top-dose-only effect, or another doubt; inactive means no such curve, though single readings can be large; an effect the other way counts as inactive or inconclusive.
How the values were obtained:
[1] = target: DNA polymerase III PolC-type (Bacillus subtilis (strain 168)) (UniProt P13267); test: qHTS Validation Assay for the Inhibitors of DNA Replication in Gram-Positive Bacteria (AID 485295);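 further: PicoGreen fluorescence of double-stranded DNA made on primed circular M13 template; series mostly up to about 57 µM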
How it was run: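 Reconstituted B. subtilis holoenzyme (Pol III, beta clamp, SSB, primase) was preincubated with compound at room temperature, then given single-stranded circular M13Gori plus dNTPs and NTPs. EDTA-containing PicoGreen stopped the reaction, and dsDNA product was read by fluorescence.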

[2] = target: Tumor susceptibility gene 101 protein (Homo sapiens) (UniProt Q99816); test: qHTS Validation Assay for Iinhibitors of HIV-1 Budding by Blocking the Interaction of PTAP/TSG101 (AID 485342; calls by dose curve)
How it was run: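 Tsg101 binding domain (10 uM final) in pH 7.5 HEPES/NaCl/Tween 20/EDTA/TCEP buffer was mixed with pin-transferred compounds, then FITC-labeled PTAP peptide (50 nM final) was added; after 20 min at r.t., fluorescence polarization was read.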

[3] = qHTS Validation Assay to Find Inhibitors of Chronic Active B-Cell Receptor Signaling (AID 485345; active means well fitted curve in the direction sought with a large enough effect in the main read-out, with a control signal flat, not every such curve was filed as active)
How it was run: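 TMD8 ABC-DLBCL cells with dox-inducible green luciferase–IκBα fusion and red native luciferase; compounds 46 uM–3 nM, 4 h at 37C with doxycycline in 0.5% FBS IMDM. Green/red ratio normalized to basal and 10 uM MG-132.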

[4] = target: Beta-2 adrenergic receptor (Homo sapiens) (UniProt P07550); test: qHTS validation assay of beta-arrestin-biased ligands of beta2-adrenergic receptor (AID 485366)
How it was run: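 Agonist activity is measured as luciferase luminescence downstream of beta-arrestin recruitment to recombinant beta2-AR in Tango cells. Exposure lasts 18 hr at 37 degrees C, and curves are categorized by r2, response size and activity.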

[5] = Quantitative high throughput screen for delayed death inhibitors of the malarial parasite plastid, 96 hour incubation (AID 488745); further: nearly all actives have a fitted effect of over 70% in size; further: potency means the concentration at half of the fitted maximal effect
How it was run: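 Decreased firefly luciferase luminescence indicates inhibited growth of reporter-integrated P. falciparum after two generations (96 h, 37 C, 5% CO2). Infected erythrocytes at 0.1% parasitemia, 2% hematocrit, in Albumax-supplemented RPMI 1640.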

[6] = Quantitative high throughput screen for delayed death inhibitors of the malarial parasite plastid, 48 hour incubation (AID 488752); further: nearly all actives have a fitted effect of over 65% in size
How it was run: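 One-generation (48 h) growth assay: a decrease in luciferase signal from an integrated reporter in P. falciparum-infected red cells (0.1% parasitemia, 2% hematocrit) after compound exposure at 37 C indicates parasite inhibition.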

[7] = target: Thioredoxin reductase 1, cytoplasmic (Rattus norvegicus) (UniProt O89049); test: qHTS Assay for Substrates of Mammalian Selenoprotein Thioredoxin Reductase 1 (TrxR1) (AID 488772);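 further: series mostly up to about 57 µM; a drop in NADPH fluorescence below the no-compound background marks a TrxR1 substrate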
How it was run: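 In this dual-purpose format, potential substrates are identified from the first fluorescence read after selenite addition, not from the 8-minute delta. Rat enzyme is preincubated with NADPH and then with compound at ~22 deg C.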

[8] = target: Thioredoxin reductase 1, cytoplasmic (Rattus norvegicus) (UniProt O89049); test: qHTS Assay for Inhibitors of Mammalian Selenoprotein Thioredoxin Reductase 1 (TrxR1) (AID 488773); details: Potency: inhibition;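 further: drop in NADPH fluorescence over an 8 min run after selenite addition; series mostly up to about 57 µM; nearly all actives have a fitted effect of over 40% in size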
How it was run: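 Inhibition is scored from the loss of NADPH fluorescence between first and last reads of an 8-min kinetic run. Selenite (400 uM) was the substrate, added after 15 min compound preincubation at room temperature.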

[9] = target: Flap endonuclease 1 (Homo sapiens) (UniProt P39748); test: qHTS Validation Assay for the Inhibitors of Human Flap endonuclease 1 (FEN1) (AID 488816)
How it was run: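 Steps: add FEN1 (10 nM reagent) or buffer only; pin compounds; hold 15 min at room temperature; start with substrate, 50 nM final; read at 0 and 15 min; correct, normalize and fit a four-parameter Hill curve.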

[10] = target: M-phase phosphoprotein 8 (Homo sapiens) (UniProt Q99549); test: qHTS Validation Assay for Inhibitors for MPP8 Chromodomain Interactions with Methylated Histone Tails (AID 488949);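 further: AlphaScreen signal from MPP8 chromodomain bound to biotinylated H3K9me3 peptide; top concentration of the series differs between compounds; nearly all actives have a fitted effect of over 55% in size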
How it was run: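 MPP8 (50 nM) was preincubated with biotinylated H3(1-18)K9me3 peptide (50 nM) in PBS pH 7.4, 0.01% Tween-20 for 30 min at room temperature, then with compounds for 30 min; binding was detected by AlphaScreen.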

[11] = target: Chromobox protein homolog 1 (Homo sapiens) (UniProt P83916); test: qHTS Validation Assay for Inhibitors of HP1-beta Chromodomain Interactions with Methylated Histone Tails (AID 488953);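 further: loss of AlphaScreen luminescence from HP1-beta binding biotinylated H3K9me3 peptide; series mostly up to about 110 µM; nearly all actives have a fitted effect of over 50% in size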
How it was run: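 AlphaScreen proximity signal from streptavidin donor and nickel chelate acceptor beads (final 10 ug/mL) after 30 min dark incubation. Compounds had 30 min at room temperature with preformed complex of 50 nM HP1-beta and 50 nM b-H3(1-18)K9me3 in PBS pH 7.4 with 0.01% Tween-20.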

[12] = target: Transient receptor potential cation channel subfamily V member 1 (Homo sapiens) (UniProt Q8NER1); test: HTS Assay for Compounds that Act as Enhancers of the Vanilloid Receptor 1 (AID 488979)
How it was run: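 TRPV1-expressing cells loaded with Fluo-8 calcium dye; compounds added and calcium influx read kinetically for 3 min (agonist phase), then capsaicin at EC20 added and read 2 min more for enhancement. Fluorescence ex 480/em 520 nm.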

[13] = target: Thyrotropin receptor (Homo sapiens) (UniProt P16473); test: qHTS Assay for Antagonists of the Thyroid Stimulating Hormone Receptor (AID 488980); further: series mostly up to about 58 µM
How it was run: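 HEK293 cells transfected with human TSHR, suspended in HEPES-buffered HBSS with 70 uM RO 20-1724, were treated with compounds plus TSH at EC80 (4 nM final). cAMP was measured by competitive HTRF (cryptate anti-cAMP antibody, cAMP-d2 acceptor).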

[14] = target: D(1A) dopamine receptor (Homo sapiens) (UniProt P21728); test: HTS Assay for Allosteric Agonists of the Human D1 Dopamine Receptor: Primary Screen for Agonists (AID 488981)
How it was run: (§1)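 Tetracycline-induced HEK293 T-REx cells force-coupled to calcium signalling were incubated overnight at 30 C and dye-loaded at room temperature. Calcium flux over 180 s after compound addition flagged agonists; a further 180 s read after EC20 dopamine flagged potentiators.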

[15] = target: D(1A) dopamine receptor (Homo sapiens) (UniProt P21728); test: HTS Assay for Allosteric Agonists of the Human D1 Dopamine Receptor: Primary Screen for Potentiators (AID 488982)
How it was run: as §1

[16] = target: D(1A) dopamine receptor (Homo sapiens) (UniProt P21728); test: HTS Assay for Allosteric Agonists of the Human D1 Dopamine Receptor: Primary Screen for Antagonists (AID 488983);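 further: calcium flux response to an EC80 dopamine challenge measured with no-wash dye; nearly all actives have a fitted effect of over 65% in size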; further: potency means the concentration at half of the fitted maximal effect
How it was run: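 Calcium-flux read-out in inducible HEK293 T-REx cells expressing D1, dye-loaded 30–90 min at room temperature. Kinetic reads: 180 s after compound (agonist phase), then 180 s after an EC80 dopamine challenge.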

[17] = Validation screen for small molecules that induce genotoxicity in human embryonic kidney (HEK293T) cells expressing luciferase-tagged ELG1 (AID 493106)
How it was run: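 ELG1-luciferase reporter readout (ONE-Glo, 30 min, room temperature) after 16 hr compound treatment at 37 °C of HEK293T cells at 2,000 per well. Rising luminescence flags genotoxic stress.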

[18] = target: Methanococcus maripaludis chaperonin (MmCpn) (UniProt Q6LX38); test: High-Throughput Screening for Modulators of Cytosolic Chaperonin Activity: MmCpn Primary Screen (AID 488978);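 further: 50 nM MmCpn enzyme hydrolysing 30 µM ATP at 37 °C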
How it was run: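 MmCpn (50 nM final) was preincubated with compound 5 min at RT, then 30 uM ATP (final) was added and the reaction ran 10 min at 37C. ADP produced was detected by Transcreener HTRF (ex 320 nm; em 590/665 nm).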

[19] = target: ATP-dependent 6-phosphofructokinase (Trypanosoma brucei brucei) (UniProt O15648); test: qHTS Assay to Find Inhibitors of T. brucei phosphofructokinase: hit validation (AID 492961);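 further: luminescence reports ADP formed as PFK phosphorylates fructose-6-phosphate with ATP; series mostly up to about 51 µM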
How it was run: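 PFK 1.25 nM, F6P 0.5 mM, ATP 0.1 mM, MgCl2 5 mM, 0.1 M TEA pH 8.0, Tween20 0.01%, BSA 0.1%; 45 min RT. ADP-Glo two-step detection, luminescence. qHTS titration; curve fitting with curve-class categorization.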

[20] = target: ATP-dependent 6-phosphofructokinase (Trypanosoma brucei brucei) (UniProt O15648); test: qHTS Validation Assay to Find Inhibitors of T. brucei phosphofructokinase (AID 485368); details: outcome: dose series up to 57.5 µM
How it was run: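 Inhibition derived from concentration-response curves of luminescence, ranked by r2, response size and curve class; the underlying reaction used 1.25 nM PFK, 0.1 mM ATP and 0.5 mM F6P, 45 min, room temperature.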

Chain of Beta-2 adrenergic receptor (Homo sapiens) (P07550 whole entry, looked up): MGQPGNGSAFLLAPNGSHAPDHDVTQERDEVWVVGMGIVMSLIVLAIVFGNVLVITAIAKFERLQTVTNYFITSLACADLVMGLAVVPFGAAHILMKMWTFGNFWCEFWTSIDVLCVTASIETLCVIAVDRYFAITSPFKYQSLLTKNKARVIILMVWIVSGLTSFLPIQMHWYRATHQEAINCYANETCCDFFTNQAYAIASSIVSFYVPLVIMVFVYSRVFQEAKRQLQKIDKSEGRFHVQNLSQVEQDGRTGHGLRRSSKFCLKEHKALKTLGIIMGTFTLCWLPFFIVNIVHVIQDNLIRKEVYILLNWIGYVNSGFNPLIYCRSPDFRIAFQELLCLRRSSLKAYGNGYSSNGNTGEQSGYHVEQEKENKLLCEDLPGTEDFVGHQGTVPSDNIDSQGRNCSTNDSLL
Chain of DNA polymerase III PolC-type (Bacillus subtilis (strain 168)) (P13267 whole entry, looked up): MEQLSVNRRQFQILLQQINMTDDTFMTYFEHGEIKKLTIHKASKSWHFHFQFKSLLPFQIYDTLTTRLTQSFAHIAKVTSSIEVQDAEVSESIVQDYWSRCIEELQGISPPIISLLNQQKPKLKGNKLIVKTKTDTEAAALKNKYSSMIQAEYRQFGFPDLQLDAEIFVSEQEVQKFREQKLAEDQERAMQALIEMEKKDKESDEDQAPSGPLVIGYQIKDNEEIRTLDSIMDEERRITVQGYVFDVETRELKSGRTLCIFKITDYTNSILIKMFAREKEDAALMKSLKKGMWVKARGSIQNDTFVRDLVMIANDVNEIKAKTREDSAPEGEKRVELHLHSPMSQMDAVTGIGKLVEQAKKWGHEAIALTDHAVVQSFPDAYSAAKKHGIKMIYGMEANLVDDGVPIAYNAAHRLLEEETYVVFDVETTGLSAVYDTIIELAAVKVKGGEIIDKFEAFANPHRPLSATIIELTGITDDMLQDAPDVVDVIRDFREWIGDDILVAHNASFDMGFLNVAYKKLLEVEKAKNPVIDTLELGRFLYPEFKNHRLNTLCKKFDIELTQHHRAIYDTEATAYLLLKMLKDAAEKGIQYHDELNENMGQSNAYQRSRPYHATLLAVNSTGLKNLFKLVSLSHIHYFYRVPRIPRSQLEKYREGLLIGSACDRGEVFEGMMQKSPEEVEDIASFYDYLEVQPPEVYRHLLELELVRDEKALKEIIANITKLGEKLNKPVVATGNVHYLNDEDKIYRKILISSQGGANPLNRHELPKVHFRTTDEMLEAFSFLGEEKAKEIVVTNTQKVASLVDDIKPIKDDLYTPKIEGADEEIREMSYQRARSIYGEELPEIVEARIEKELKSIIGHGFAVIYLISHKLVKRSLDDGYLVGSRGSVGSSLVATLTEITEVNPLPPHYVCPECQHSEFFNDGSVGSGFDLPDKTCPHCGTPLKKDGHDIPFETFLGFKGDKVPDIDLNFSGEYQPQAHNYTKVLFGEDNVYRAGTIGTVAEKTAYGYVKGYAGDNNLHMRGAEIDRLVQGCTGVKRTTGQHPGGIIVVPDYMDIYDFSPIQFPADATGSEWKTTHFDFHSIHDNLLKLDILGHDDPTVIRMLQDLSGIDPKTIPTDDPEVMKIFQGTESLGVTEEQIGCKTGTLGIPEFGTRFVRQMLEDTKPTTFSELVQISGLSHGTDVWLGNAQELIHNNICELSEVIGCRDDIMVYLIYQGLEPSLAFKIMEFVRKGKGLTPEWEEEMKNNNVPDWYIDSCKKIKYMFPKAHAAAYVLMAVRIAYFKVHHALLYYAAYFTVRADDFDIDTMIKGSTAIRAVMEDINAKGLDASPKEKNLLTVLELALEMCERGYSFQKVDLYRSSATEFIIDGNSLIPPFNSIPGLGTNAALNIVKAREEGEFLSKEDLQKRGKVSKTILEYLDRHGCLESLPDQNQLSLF
Chain of Thioredoxin reductase 1, cytoplasmic (Rattus norvegicus) (O89049 whole entry, looked up): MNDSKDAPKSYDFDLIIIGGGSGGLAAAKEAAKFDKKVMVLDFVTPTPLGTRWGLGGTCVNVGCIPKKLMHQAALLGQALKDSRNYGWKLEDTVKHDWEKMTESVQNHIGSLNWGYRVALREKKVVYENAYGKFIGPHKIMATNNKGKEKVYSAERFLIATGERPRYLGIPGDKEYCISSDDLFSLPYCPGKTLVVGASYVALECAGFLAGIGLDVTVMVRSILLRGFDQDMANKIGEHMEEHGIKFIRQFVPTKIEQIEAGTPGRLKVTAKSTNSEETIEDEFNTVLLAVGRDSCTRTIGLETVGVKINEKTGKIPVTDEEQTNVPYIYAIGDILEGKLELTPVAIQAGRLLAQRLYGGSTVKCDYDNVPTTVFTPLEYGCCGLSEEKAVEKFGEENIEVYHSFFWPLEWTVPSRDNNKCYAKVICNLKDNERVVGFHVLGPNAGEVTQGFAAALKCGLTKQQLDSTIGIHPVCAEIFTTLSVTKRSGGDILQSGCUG
Chain of Chromobox protein homolog 1 (Homo sapiens) (P83916 whole entry, looked up): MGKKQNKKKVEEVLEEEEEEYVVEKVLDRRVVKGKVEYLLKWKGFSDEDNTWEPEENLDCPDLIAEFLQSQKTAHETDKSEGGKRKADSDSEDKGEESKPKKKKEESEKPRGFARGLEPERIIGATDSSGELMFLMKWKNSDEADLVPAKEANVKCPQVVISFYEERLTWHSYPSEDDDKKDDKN
Chain of ATP-dependent 6-phosphofructokinase (Trypanosoma brucei brucei) (O15648 whole entry, looked up): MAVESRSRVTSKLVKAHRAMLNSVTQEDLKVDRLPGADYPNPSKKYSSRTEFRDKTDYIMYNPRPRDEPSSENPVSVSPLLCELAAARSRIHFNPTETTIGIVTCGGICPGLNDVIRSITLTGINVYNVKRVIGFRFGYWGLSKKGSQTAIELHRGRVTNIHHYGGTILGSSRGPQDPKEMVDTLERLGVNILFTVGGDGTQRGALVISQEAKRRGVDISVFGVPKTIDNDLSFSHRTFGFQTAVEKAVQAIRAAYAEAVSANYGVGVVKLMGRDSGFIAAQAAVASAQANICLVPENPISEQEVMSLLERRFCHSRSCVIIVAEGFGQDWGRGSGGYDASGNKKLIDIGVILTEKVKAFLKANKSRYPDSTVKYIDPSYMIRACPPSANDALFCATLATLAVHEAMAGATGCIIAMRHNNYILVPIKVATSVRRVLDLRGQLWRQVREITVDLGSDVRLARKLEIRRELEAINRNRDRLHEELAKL
Chain of Methanococcus maripaludis chaperonin (MmCpn) (Q6LX38 1-543): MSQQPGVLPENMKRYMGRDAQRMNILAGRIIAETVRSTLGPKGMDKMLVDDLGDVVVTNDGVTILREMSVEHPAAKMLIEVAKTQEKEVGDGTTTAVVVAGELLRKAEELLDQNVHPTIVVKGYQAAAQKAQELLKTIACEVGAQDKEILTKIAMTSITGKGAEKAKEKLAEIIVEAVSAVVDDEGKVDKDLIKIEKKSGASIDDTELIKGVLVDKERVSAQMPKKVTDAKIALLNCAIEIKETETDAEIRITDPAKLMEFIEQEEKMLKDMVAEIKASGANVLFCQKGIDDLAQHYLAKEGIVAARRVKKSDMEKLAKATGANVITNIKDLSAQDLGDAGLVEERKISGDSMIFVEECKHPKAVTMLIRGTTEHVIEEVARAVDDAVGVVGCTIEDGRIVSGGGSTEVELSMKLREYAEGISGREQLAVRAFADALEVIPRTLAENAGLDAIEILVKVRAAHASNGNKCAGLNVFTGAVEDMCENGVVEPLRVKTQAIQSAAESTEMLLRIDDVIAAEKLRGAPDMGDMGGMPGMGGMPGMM
Chain of Flap endonuclease 1 (Homo sapiens) (P39748 whole entry, looked up): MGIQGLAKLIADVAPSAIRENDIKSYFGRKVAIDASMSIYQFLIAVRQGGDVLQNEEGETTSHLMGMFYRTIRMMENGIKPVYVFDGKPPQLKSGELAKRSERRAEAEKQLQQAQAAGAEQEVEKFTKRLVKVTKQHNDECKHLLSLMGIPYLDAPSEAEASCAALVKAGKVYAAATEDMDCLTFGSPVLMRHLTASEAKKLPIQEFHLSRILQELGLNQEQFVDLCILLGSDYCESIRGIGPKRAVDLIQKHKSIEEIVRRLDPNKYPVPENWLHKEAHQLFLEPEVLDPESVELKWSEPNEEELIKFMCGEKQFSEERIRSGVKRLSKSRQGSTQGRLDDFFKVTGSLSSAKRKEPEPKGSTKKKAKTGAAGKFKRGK
Chain of Thyrotropin receptor (Homo sapiens) (P16473 whole entry, looked up): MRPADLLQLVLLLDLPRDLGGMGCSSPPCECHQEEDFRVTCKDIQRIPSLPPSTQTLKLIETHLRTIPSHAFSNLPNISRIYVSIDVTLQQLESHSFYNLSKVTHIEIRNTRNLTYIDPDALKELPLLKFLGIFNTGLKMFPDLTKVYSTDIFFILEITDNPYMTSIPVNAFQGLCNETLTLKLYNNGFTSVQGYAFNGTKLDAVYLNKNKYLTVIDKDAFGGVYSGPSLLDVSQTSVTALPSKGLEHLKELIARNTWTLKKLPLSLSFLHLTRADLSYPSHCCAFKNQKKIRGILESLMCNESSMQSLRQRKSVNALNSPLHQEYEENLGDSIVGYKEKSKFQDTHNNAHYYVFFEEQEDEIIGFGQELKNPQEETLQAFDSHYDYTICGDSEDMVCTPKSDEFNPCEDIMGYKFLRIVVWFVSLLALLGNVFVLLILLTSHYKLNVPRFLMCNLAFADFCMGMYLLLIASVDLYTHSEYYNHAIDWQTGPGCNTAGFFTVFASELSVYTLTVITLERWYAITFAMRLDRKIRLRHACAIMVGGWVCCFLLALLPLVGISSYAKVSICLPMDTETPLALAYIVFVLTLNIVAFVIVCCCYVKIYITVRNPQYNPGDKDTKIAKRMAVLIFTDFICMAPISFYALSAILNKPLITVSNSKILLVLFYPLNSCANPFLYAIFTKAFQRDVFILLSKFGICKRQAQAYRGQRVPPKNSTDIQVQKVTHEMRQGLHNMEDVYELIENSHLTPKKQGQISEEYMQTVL

| Compound | Potency [1] | outcome [2] | Potency [3] | outcome [4] | Potency [5] | Potency [6] | outcome [7] | Potency [8] | Potency [9] | Potency [10] | Potency [11] | outcome [12] | outcome [13] | Potency [14] | Potency [15] | Potency [16] | Potency [17] | outcome [18] | outcome [19] | outcome [20] |
| --- | --- | --- | --- | --- | --- | --- | --- | --- | --- | --- | --- | --- | --- | --- | --- | --- | --- | --- | --- | --- |
| Cc1ccc(S(=O)(=O)NC(=O)NN2CCCCCC2)cc1 | inactive | inactive | inactive | inactive | inactive | inactive | inactive | inactive | inactive | inactive | inactive | inactive | inactive | inactive | inactive | inactive | inactive |  |  |  |
| O=C(O)CN(CCN(CC(=O)O)CC(=O)O)CCN(CC(=O)O)CC(=O)O | inactive | inactive | inactive | inactive |  | inactive | inactive | inactive | inactive | inactive | inactive | inactive |  | inactive | inactive | inactive | inactive |  |  |  |
| OCCN1CCN(CCCN2c3ccccc3C=Cc3ccccc32)CC1 | inactive | inactive | inactive | inactive | 13.1 µM (active) |  |  | inactive | inactive | inactive |  | inactive | inactive | inactive | inactive | 11.2 µM (active) | inactive | inactive | inactive |  |
| Cc1scc2c1N(C(=O)CN1CCN(C)CC1)c1ccccc1NC2=O | inactive | inactive | inactive | inactive | inactive | inactive | inactive |  |  | inactive |  | inactive | inactive | inactive |  | inactive | inactive | inactive |  |  |
| CN=C(NC#N)NCCSCc1nc[nH]c1C | inactive | inactive | inactive | inactive | inactive | inactive | inactive | inactive | inactive |  | inactive | inactive | inactive | inactive | inactive | inactive | inactive | inactive |  |  |
| O=C1CC2(CCCC2)CC(=O)N1CCCCN1CCN(c2ncccn2)CC1 | inactive | inactive | inactive | inactive | inactive | inactive | inactive |  | inactive | inactive |  | inactive | inactive | inactive |  | inactive | inactive | inactive |  |  |
| CN1CCN(CC(=O)N2c3ccccc3C(=O)Nc3cccnc32)CC1 | inactive | inactive | inactive | inactive | inactive | inactive | inactive |  | inactive | inactive |  | inactive | inactive | inactive |  | inactive | inactive |  |  |  |
| Nc1c2c(nc3ccccc13)CCCC2O (stereo not given) | inactive | inactive | inactive | inactive | inactive | inactive | inactive | inactive | inactive | inactive | inactive | inactive | inactive | inactive | inactive | inactive | inactive | inactive |  |  |
| CC(C)(C)c1ccc(C(=O)CCCN2CCC(OC(c3ccccc3)c3ccccc3)CC2)cc1 | inactive | inactive | inactive | inactive |  |  | inactive |  | inactive | inactive |  |  |  | inactive |  |  | inactive |  |  | inactive |
| CN/C(=C\[N+](=O)[O-])NCCSCc1ccc(CN(C)C)o1 | inactive | inactive | inactive | inactive | inactive | inactive | inactive | inactive |  |  |  | inactive | inactive | inactive | inactive | inactive | inactive |  |  |  |
| CCCN(CCC)CCc1cccc2c1CC(=O)N2 | inactive | inactive | inactive | inactive | inactive | inactive | inactive | inactive | inactive | inactive | inactive | inactive | inactive | inactive | inactive | inactive | inactive | inactive |  |  |
| CCn1nc(C(=O)O)c(=O)c2cc3c(cc21)OCO3 | inactive | inactive | inactive | inactive |  | inactive | inactive |  |  | inactive | inactive | inactive | inactive | inactive | inactive | inactive |  | inactive |  |  |
| CC(=O)OC(C)C[N+](C)(C)C (stereo not given) | inactive | inactive | inactive | inactive | inactive | inactive | inactive | inactive | inactive | inactive | inactive | inactive | inactive | inactive | inactive | inactive | inactive | inactive |  |  |
| C[N+](C)(C)CCOC(N)=O | inactive | inactive | inactive | inactive | inactive | inactive | inactive |  | inactive | inactive | inactive | inactive | inactive | inactive | inactive | inactive | inactive | inactive |  |  |
| CC(C(=O)O)c1ccc(CC2CCCC2=O)cc1 (stereo not given) | inactive | inactive | inactive | inactive | inactive | inactive |  |  | inactive | inactive |  | inactive | inactive | inactive | inactive | inactive | inactive | inactive |  |  |
| CCCN1C[C@H](CSC)C[C@@H]2c3cccc4[nH]cc(c34)C[C@H]21 | inactive | inactive | inactive | inactive |  |  | inactive |  | inactive | inactive |  | inactive | inactive | inactive | inactive |  | inactive | inactive |  | inactive |
| CC(=O)[C@@]1(O)CC[C@H]2[C@@H]3CCC4=CC(=O)CC[C@]4(C)[C@H]3CC[C@@]21C | inactive | inactive | inactive | inactive |  |  | inactive | inactive | inactive | inactive | inactive |  |  | inactive | inactive | inactive |  | inactive | inactive |  |

Source: PubChem BioAssay (NCATS)
